Test results reported in PubChem BioAssay (EPA / NIEHS).
Records with an inconclusive call do not appear. Active and inactive are the calls of the source. The calls were made as follows: active = hit-call score of the fitted dose curve at least 0.9, where 1 is the maximum; inconclusive = response in the unintended direction; inactive = score below 0.9.

Test: Tanguay_ZF_120hpf_CIRC_legacy: (Legacy) Oregon State University Tanguay Lab 120 Hour Post-fertilization zebrafish Assay for Circulatory Malformation (AID 2283651)
Description: Tanguay_ZF_120hpf_legacy is a whole embryo, multiplexed endpoint assay using zebrafish larvae exposed for 120 hours post fertilization on a 96-well plate.Tanguay_ZF_120hpf_CIRC_legacy is one of one assay component(s) measured or calculated from the Tanguay_ZF_120hpf_legacy assay. It is designed to make measurements of zebrafish development as detected with brightfield microscopy of developing zebrafish embryos.Data from the assay component Tanguay_ZF_120hpf_CIRC_legacy was analyzed into 1 assay endpoints. This assay endpoint, Tanguay_ZF_120hpf_CIRC_legacy, was analyzed in the positive analysis fitting direction relative to DMSO as the negative control and baseline of activity. Using a type of morphology reporter, gain-of-signal activity can be used to understand changes in developmentals as they relate to the whole embryo. To generalize the intended target to other relatable targets, this assay endpoint is annotated to the zebrafish development intended target family, where the subfamily is angiogenesis.
Zebrafish husbandry: Tropical 5D wild-type adult zebrafish were housed in at an approximate density of 1000 per 100 gallon tank at the Sinnhuber Aquatic Research Laboratory, Oregon State University, Corvallis, OR. Each tank was kept at standard laboratory conditions of 28C on a 14-h light/10-h dark photoperiod in fish water consisting of reverse osmosis water supplemented with a commercially available salt (Instant Ocean). Spawning funnels were placed into the tanks the night prior, and embryos were collected and staged. To increase bioavailability, the chorion was enzymatically removed using pronase (63.6mg/ml, >/= 3.5U/mg, Sigma-Aldrich: P5147) at 4 hours post fertilization (hpf) using a custom automated dechorionator.Chemical exposures: Six hpf dechorionated embryos were placed 1 embryo per well in a 96-well plate prefilled with 90 ul of EM using automated embryo placement systems (AEPS). Ten microliters of each row of dilution plate 2 was added to 2 exposure plates. The final DMSO concentration used was 0.64% (vol/vol). Thirty-two embryos were also exposed to 5uM trimethyltin chloride (positive control). Plates were sealed to prevent evaporation and foil covered to reduce light exposure and kept in a 28C incubator. Embryos were statically exposed until 120 hpf. At 24 hpf, embryos were assessed for photomotor response using a custom photomotor response analysis tool (PRAT) and for developmental toxicity endpoints (MO24: mortality at 24 hpf, DP: developmental progression, SM: spontaneous movement, and NC: notochord distortion). At 120 hpf, locomotor activity was measured using Viewpoint Zebralab and assessed for 18 endpoints. Zebrafish acquisition and analysis program (ZAAP), a custom program designed to inventory, acquire, and manage zebrafish data, was used to collect developmental endpoints as either present or absent (i.e., binary responses were recorded). If mortality occurred for an embryo (at either 24 or 120 hpf), the non-mortality endpoints were not measured.

Structure (SMILES) | outcome | AC50
O=NN(c1ccccc1)c1ccccc1 | inactive | 
O=C(O)C(F)(F)C(F)(F)C(F)(F)C(F)(F)C(F)(F)F | inactive | 
O=C(NC(=O)c1cc(F)c(F)cc1Cl)Nc1cc(F)ccc1N1CCC(C(=O)O)CC1 | inactive | 
CN(C)CCO | inactive | 
ClC(Cl)=C(c1ccc(Cl)cc1)c1ccc(Cl)cc1 | inactive | 
CC(C)C(=O)OCC(C)(C)C(OC(=O)C(C)C)C(C)C (stereo not given) | inactive | 
Nn1cnnc1 | inactive | 
O=C(N[C@H]1CN2CCC1CC2)c1cc2ccoc2cn1 | inactive | 
Cc1ccccc1CO[C@@H]1C[C@@]2(C(C)C)CC[C@]1(C)O2 | inactive | 
C[C@]12CCC(=O)C=C1CC[C@@H]1[C@@H]2CC[C@]2(C)C(=O)CC[C@@H]12 | inactive | 
Cc1cccc(C)c1N | inactive | 
O=C(O)C(F)(F)C(F)(F)C(F)(F)C(F)(F)C(F)(F)C(F)(F)C(F)(F)C(F)(F)F | inactive | 
Cc1ccc(O)c(C)c1 | inactive | 
C1CC2OC2CC1C1CO1 (stereo not given) | inactive | 
O=C(O)C(F)(F)C(F)(F)C(F)(F)C(F)(F)C(F)(F)C(F)(F)C(F)(F)C(F)(F)C(F)(F)F | inactive | 
CCCCCCOC(=O)c1ccccc1C(=O)OCCCCCC | inactive | 
CCOCCOC(C)=O | inactive | 
CCSC(=O)N(CC)C1CCCCC1 | inactive | 
CCC(C)(c1ccc(O)cc1)c1ccc(O)cc1 |  | 42.7 µM (active)
COS(=O)(=O)OC | inactive | 

Structure (SMILES) | outcome | AC50
CCC(C)c1cc([N+](=O)[O-])cc([N+](=O)[O-])c1O (stereo not given) | inactive | 
CC(C)(O)C(=O)Nc1ccc([N+](=O)[O-])c(C(F)(F)F)c1 | inactive | 
C[C@]12CCC(=O)C=C1CC[C@@H]1[C@@H]2CC[C@@]2(C)[C@H]1CC[C@]2(C)O | inactive | 
CCOP(=S)(OCC)SCSC(C)(C)C | inactive | 
CC1=C2C[C@H]3[C@@H](CC=C4C[C@@H](O)CC[C@@]43C)[C@@H]2CC[C@]12O[C@@H]1C[C@H](C)CN[C@H]1[C@H]2C | inactive | 
CC(C)(c1ccccc1)c1ccc(O)cc1 | inactive | 
C=CC(=O)NCNC(=O)C=C | inactive | 
ClC1=C(Cl)[C@]2(Cl)[C@@H]3[C@@H](Cl)[C@H]4O[C@H]4[C@@H]3C1(Cl)C2(Cl)Cl | inactive | 
CCCCCCCCOC(=O)c1ccccc1C(=O)OCCCCCCCC | inactive | 
CCNc1nc(NC(C)C)nc(SC)n1 | inactive | 
Cc1ccccc1O | inactive | 
CCCN(CCC)N=O | inactive | 
CC#Cc1cc(C)nc(Nc2ccccc2)n1 | inactive | 
c1cc2ccc3cccc4ccc(c1)c2c34 | inactive | 
Clc1ccc(Cl)cc1 | inactive | 
CCC(=O)O[C@H]1CC[C@H]2[C@@H]3CCC4=CC(=O)CC[C@]4(C)[C@H]3CC[C@]12C | inactive | 
Cc1cc(-c2ccc(N)c(C)c2)ccc1N | inactive | 
CO/C=C(/C(=O)OC)c1ccccc1COc1cccc(C(F)(F)F)n1 |  | 9.76 µM (active)
CC(c1ccc(O)cc1)(c1ccc(O)cc1)c1ccc(O)cc1 | inactive | 
NS(=O)(=O)C(F)(F)C(F)(F)C(F)(F)C(F)(F)C(F)(F)C(F)(F)C(F)(F)C(F)(F)F | inactive | 
